Assay results published in PubChem BioAssay.
Activity calls are given as the source filed them.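 Rule for the calls, unless noted: active = NADPH fluorescence slope more negative than the mean of all samples by about 3 SD, 99.7% confidence; inactive = the rest.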

What follows are compounds tested against Voltage-gated potassium channel subunit beta-2 (Rattus norvegicus) (UniProt P62483) (assay: inhibitors of rat Kvbeta2 reductase activity – biochemical, NADPH fluorescence, primary screen (AID 622;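 active = fluorescence slope higher than the sample average by over 3 SD, cut at about -0.22 in these data, passing the limit was not always enough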;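 note: slope of raw intensity against log time taken from 70 to 1610 s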)). Conditions: recombinant KvBeta, 4-cyanobenzaldehyde reduction, at 10 µM, hits give high values.
Sequence of Voltage-gated potassium channel subunit beta-2 (Rattus norvegicus) (P62483 whole entry, looked up): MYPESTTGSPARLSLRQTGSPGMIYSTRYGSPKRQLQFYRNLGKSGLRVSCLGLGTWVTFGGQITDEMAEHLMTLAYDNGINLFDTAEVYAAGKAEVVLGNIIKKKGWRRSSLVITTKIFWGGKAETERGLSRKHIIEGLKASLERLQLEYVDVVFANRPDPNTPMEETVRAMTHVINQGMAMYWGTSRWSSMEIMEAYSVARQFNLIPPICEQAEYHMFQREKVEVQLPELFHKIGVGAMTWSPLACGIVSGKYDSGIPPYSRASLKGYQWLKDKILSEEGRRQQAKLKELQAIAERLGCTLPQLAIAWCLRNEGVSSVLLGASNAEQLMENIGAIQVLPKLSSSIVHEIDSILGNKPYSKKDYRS

Fluorescence slope, inactive:
O=C(O)c1cc(O)c2c(c1)C(=O)c1cccc(O)c1C2=O -0.417
CCCCC(=O)Nc1c(O)c2ccccc2[nH]c1=O -0.491
Cc1cc(C)n(CC(=O)n2c3c(c4ccccc42)CCCC3)n1 -0.53
CCC(NC(C)C)C(O)c1ccc(O)c(O)c1 (stereo not drawn) -0.492
COc1ccc(C2CNC(=O)C2)cc1OC1CCCC1 (stereo not drawn) -0.507
Cn1cnc2c1c(=O)[nH]c(=O)n2C -0.513
N=c1nc(N2CCCCC2)cc(N)n1O -0.46
CCCCCC(=O)N1CC2(C)CN(C(=O)CCCCC)CC(C)(C1)C2=O -0.352
O=C(O)Cc1ccc(-c2ccccc2)cc1 -0.444
CCSc1nc(N)c(C#N)c(-c2ccccc2Cl)c1C#N -0.473
O=C(OCC#CCSc1nnc(-c2ccccc2)o1)c1cccs1 -0.396
Nc1nc(F)nc2c1ncn2[C@@H]1O[C@H](CO)[C@@H](O)[C@@H]1O -0.491
Cc1nc2sccn2c(=O)c1CCN1CCC(=C(c2ccc(F)cc2)c2ccc(F)cc2)CC1 -0.459
OCCNC1=NCCN1 -0.523
CCC[C@@H]1C[C@@H](C(=O)N[C@H]([C@@H](C)O)[C@H]2O[C@H](SC)[C@H](O)[C@@H](O)C2O)N(C)C1 (stereo partly drawn) -0.465
CCOC(=O)C1=C[C@]2(CC)CCCN3CCc4c(n1c1ccccc41)[C@@H]32 -0.443
NS(=O)(=O)c1cc2c(cc1Cl)NC(CSCc1ccccc1)=NS2(=O)=O -0.459
Nc1ccc(S(=O)(=O)Nc2ccccn2)cc1 -0.459
CC(=O)Oc1cccc2c1C(=O)c1c(OC(C)=O)cc(C(=O)O)cc1C2=O -0.438
OCC(O)CN1CCN(c2ccccc2)CC1 (stereo not drawn) -0.455
O=C(NC1(C(F)(F)F)C(=O)Nc2c1c(=O)[nH]c(=O)n2Cc1ccco1)C1CCCCC1 (stereo not drawn) -0.49
CCN(CC)CC#CCOC(=O)C(O)(c1ccccc1)C1CCCCC1 (stereo not drawn) -0.492
CN1[C@@H](CC(=O)c2ccccc2)CCC[C@H]1C[C@H](O)c1ccccc1 -0.436
O=C(O)c1ccccc1Nc1cccc(C(F)(F)F)c1 -0.455
O=[N+]([O-])c1cccc2cn[nH]c12 -0.448
COc1cccc(-c2nnc3sc(C4CCCCC4)nn23)c1 -0.418
CNCCCC1c2ccccc2C=Cc2ccccc21 -0.496
CC(C)(C)NCC(O)COc1cccc2c1C[C@H](O)[C@H](O)C2 (stereo partly drawn) -0.441
CCOC(=O)CSC1=C(C#N)C(=O)NC(c2ccc(OC)c(OC)c2)S1 (stereo not drawn) -0.509
COc1ccc2nc(S(=O)Cc3ncc(C)c(OC)c3C)[nH]c2c1 (stereo not drawn) -0.449
Cc1cc(C)c(C#N)c(SCc2[nH]nc3c2C(c2ccccc2)C(C#N)=C(N)O3)n1 (stereo not drawn) -0.571
O/N=C/c1ccc(OCC(O)COc2ccc(/C=N/O)cc2)cc1 -0.33
CC(C)(C)OC(=O)N1CC=C2C(C#N)=C(N)C(C#N)(C#N)[C@H](c3cccnc3)[C@H]2C1 -0.387
Oc1c(I)cc(I)c2cccnc12 -0.436
CCCCOc1ccc(C(=O)CCN2CCCCC2)cc1 -0.421
CN(C)c1nc(OCCOC(=O)Nc2ccc(Cl)cc2Cl)nc(N(C)C)n1 -0.48
CCOC(=O)c1c(C)n(C)c2ccc(OC)c(NC(=O)CCN3CCSCC3)c12 -0.464
CC(C)(C)n1cnc2cc(NS(=O)(=O)c3ccc(Br)cc3)ccc21 -0.373
Cn1c([N+](=O)[O-])cnc1COC(N)=O -0.492

What follows are compounds tested against Voltage-gated potassium channel subunit beta-2 (Rattus norvegicus) (UniProt P62483) (assay: enhancers of rat Kvbeta2 NADPH turnover – biochemical, NADPH fluorescence, primary screen (AID 623;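 note: fluorescence intensity change per second fitted from 20 to 320 s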)). Conditions: Recombinant KvBeta, NADPH fluorescence decrease slope, 10 min; at 10 µM; hits give low values.

NADPH fluorescence slope, inactive:
O=C(O)c1cc(O)c2c(c1)C(=O)c1cccc(O)c1C2=O -1.3e-05
CCCCC(=O)Nc1c(O)c2ccccc2[nH]c1=O -0.000197
Cc1cc(C)n(CC(=O)n2c3c(c4ccccc42)CCCC3)n1 -3.4e-05
CCC(NC(C)C)C(O)c1ccc(O)c(O)c1 (stereo not drawn) -5.8e-05
COc1ccc(C2CNC(=O)C2)cc1OC1CCCC1 (stereo not drawn) -0.000115
Cn1cnc2c1c(=O)[nH]c(=O)n2C 1.2e-05
N=c1nc(N2CCCCC2)cc(N)n1O -6e-05
CCCCCC(=O)N1CC2(C)CN(C(=O)CCCCC)CC(C)(C1)C2=O -4.5e-05
O=C(O)Cc1ccc(-c2ccccc2)cc1 -4.7e-05
CCSc1nc(N)c(C#N)c(-c2ccccc2Cl)c1C#N -0.000189
O=C(OCC#CCSc1nnc(-c2ccccc2)o1)c1cccs1 -4e-05
Nc1nc(F)nc2c1ncn2[C@@H]1O[C@H](CO)[C@@H](O)[C@@H]1O -3.9e-05
Cc1nc2sccn2c(=O)c1CCN1CCC(=C(c2ccc(F)cc2)c2ccc(F)cc2)CC1 -4.2e-05
OCCNC1=NCCN1 -7.4e-05
CCC[C@@H]1C[C@@H](C(=O)N[C@H]([C@@H](C)O)[C@H]2O[C@H](SC)[C@H](O)[C@@H](O)C2O)N(C)C1 (stereo partly drawn) 2.2e-06
CCOC(=O)C1=C[C@]2(CC)CCCN3CCc4c(n1c1ccccc41)[C@@H]32 -4.6e-05
NS(=O)(=O)c1cc2c(cc1Cl)NC(CSCc1ccccc1)=NS2(=O)=O -7.8e-05
Nc1ccc(S(=O)(=O)Nc2ccccn2)cc1 -4.9e-05
CC(=O)Oc1cccc2c1C(=O)c1c(OC(C)=O)cc(C(=O)O)cc1C2=O -4.5e-05
OCC(O)CN1CCN(c2ccccc2)CC1 (stereo not drawn) -1.7e-06
O=C(NC1(C(F)(F)F)C(=O)Nc2c1c(=O)[nH]c(=O)n2Cc1ccco1)C1CCCCC1 (stereo not drawn) 1.3e-05
CCN(CC)CC#CCOC(=O)C(O)(c1ccccc1)C1CCCCC1 (stereo not drawn) -7.5e-05
CN1[C@@H](CC(=O)c2ccccc2)CCC[C@H]1C[C@H](O)c1ccccc1 -0.000135
O=C(O)c1ccccc1Nc1cccc(C(F)(F)F)c1 -3.9e-05
O=[N+]([O-])c1cccc2cn[nH]c12 -7.3e-05
COc1cccc(-c2nnc3sc(C4CCCCC4)nn23)c1 -0.000116
CNCCCC1c2ccccc2C=Cc2ccccc21 -5.9e-05
CC(C)(C)NCC(O)COc1cccc2c1C[C@H](O)[C@H](O)C2 (stereo partly drawn) -2.9e-05
CCOC(=O)CSC1=C(C#N)C(=O)NC(c2ccc(OC)c(OC)c2)S1 (stereo not drawn) -5e-05
COc1ccc2nc(S(=O)Cc3ncc(C)c(OC)c3C)[nH]c2c1 (stereo not drawn) -7.2e-06
Cc1cc(C)c(C#N)c(SCc2[nH]nc3c2C(c2ccccc2)C(C#N)=C(N)O3)n1 (stereo not drawn) 2.5e-06
O/N=C/c1ccc(OCC(O)COc2ccc(/C=N/O)cc2)cc1 -1e-05
CC(C)(C)OC(=O)N1CC=C2C(C#N)=C(N)C(C#N)(C#N)[C@H](c3cccnc3)[C@H]2C1 -4.5e-05
Oc1c(I)cc(I)c2cccnc12 7.6e-06
CCCCOc1ccc(C(=O)CCN2CCCCC2)cc1 -5.1e-05
CN(C)c1nc(OCCOC(=O)Nc2ccc(Cl)cc2Cl)nc(N(C)C)n1 -8.2e-05
CCOC(=O)c1c(C)n(C)c2ccc(OC)c(NC(=O)CCN3CCSCC3)c12 -6.9e-05
CC(C)(C)n1cnc2cc(NS(=O)(=O)c3ccc(Br)cc3)ccc21 2.9e-05
Cn1c([N+](=O)[O-])cnc1COC(N)=O -3.9e-05
